# A number with no mark means an inactive call. Results filed as inconclusive are left out. Entries that show only a call come without a potency. Calls of active or inactive are those of the source. Unless noted, calls follow the shape of the full dose curve.
# How the values were obtained:
# [1] = Nuclear factor erythroid 2-related factor 2/antioxidant responsive element (Nrf2/ARE) small molecule agonists: qHTS cell viability counter screen in human keratinocytes (AID 1919968; active = well fitted curve in the direction sought with a large enough effect in the repeat runs; an effect the other way counts as inactive or inconclusive; also: nearly all actives have a fitted effect of over 55% in size; also: potency is read from the fitted curve at half-maximal effect)
# Summary of the method: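 CellTiter-Fluor fluorescence, read 1 h after reagent, gave viability in the same wells as the ARE-luciferase assay. KeratinoSens cells (1,500/well) had 23 h compound exposure at 37 C/5% CO2 following 5 h plating.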
# [2] = Nuclear factor erythroid 2-related factor 2/antioxidant responsive element (Nrf2/ARE) small molecule agonists: luciferase reporter gene qHTS assay in human keratinocytes (AID 1919969); also: nearly all actives have a fitted effect of over 35% in size; also: potency is read from the fitted curve at half-maximal effect
# [3] = target: Gonadotropin-releasing hormone receptor (Homo sapiens) (UniProt P30968); assay: Human gonadotropin-releasing hormone receptor (GnRHR) small molecule agonists, calcium flux assay in GnRHR-HEK293 cells (AID 1920063); also: nearly all actives have a fitted effect of over 35% in size
# Sequence of Gonadotropin-releasing hormone receptor (Homo sapiens) (P30968 whole entry, looked up): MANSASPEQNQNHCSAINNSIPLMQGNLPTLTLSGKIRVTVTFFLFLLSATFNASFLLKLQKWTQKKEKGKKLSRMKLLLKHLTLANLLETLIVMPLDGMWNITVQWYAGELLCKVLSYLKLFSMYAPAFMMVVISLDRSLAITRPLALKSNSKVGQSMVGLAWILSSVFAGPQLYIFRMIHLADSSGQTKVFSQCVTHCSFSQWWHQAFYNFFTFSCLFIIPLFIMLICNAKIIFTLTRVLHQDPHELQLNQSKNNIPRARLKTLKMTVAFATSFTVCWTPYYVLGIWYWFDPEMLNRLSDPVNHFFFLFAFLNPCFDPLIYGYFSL
# Summary of the method: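 Agonist mode: compounds at 15 concentrations, in triplicate, went onto calcium dye-loaded GnRHR-HEK293 cells. Intracellular calcium was then followed as 480/540 nm fluorescence at 1 s intervals over 3 min.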
# [4] = target: KiSS-1 receptor (Homo sapiens) (UniProt Q969F8); assay: Human kisspeptin (KISS1R) small molecule agonists, calcium flux assay in KISS1R-HEK293 cells (AID 1920064; active = well fitted curve in the direction sought with a large enough effect in the repeat runs; an effect the other way counts as inactive or inconclusive)
# Sequence of KiSS-1 receptor (Homo sapiens) (Q969F8 whole entry, looked up): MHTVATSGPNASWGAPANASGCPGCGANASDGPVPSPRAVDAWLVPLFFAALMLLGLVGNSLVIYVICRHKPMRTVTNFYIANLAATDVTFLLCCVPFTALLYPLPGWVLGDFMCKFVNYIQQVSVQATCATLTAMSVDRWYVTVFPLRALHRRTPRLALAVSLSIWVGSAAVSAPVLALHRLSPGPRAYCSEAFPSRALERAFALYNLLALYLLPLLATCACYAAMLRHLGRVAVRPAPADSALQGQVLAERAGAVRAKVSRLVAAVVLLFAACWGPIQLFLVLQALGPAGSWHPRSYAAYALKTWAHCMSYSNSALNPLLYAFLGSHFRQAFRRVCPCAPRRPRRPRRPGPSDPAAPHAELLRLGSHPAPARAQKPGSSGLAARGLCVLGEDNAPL
# Summary of the method: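 Agonist mode: intracellular calcium rise tracked at 1 s intervals over 3 min (480/540 nm) immediately after compound addition to dye-loaded KISS1R-HEK293 stable cells. Each compound tested at 15 concentrations in triplicate.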
# [5] = G protein-coupled receptor (GPCR) small molecule agonists, calcium flux assay: HEK293 wild type cell line counter screen (AID 1920065)
# Summary of the method: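 Calcium flux counter screen: compound added in agonist mode at 15 concentrations in triplicate to dye-loaded parental HEK293 cells. Fluorescence (480/540) read kinetically for 3 min; ATP served as positive control.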
# [6] = p53 small molecule agonists, cell-based qHTS assay with human liver microsomes (AID 1963577);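 also: p53 response element beta-lactamase reporter cells with liver microsomes plus NADPH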
# Summary of the method: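 HLM-supplemented p53RE-bla reporter assay: 16 h compound exposure at 37 C, microsomes and NADPH each 0.5 mg/mL final, read by fluorescence intensity.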
# [7] = p53 small molecule agonists, cell-based qHTS assay with rat liver microsomes (AID 1963578)
# Summary of the method: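 Quantitative HTS of the Tox21 10K library: p53RE-bla cells, rat liver microsomes plus NADPH at 0.5 mg/mL final each, 16 h at 37 C, beta-lactamase fluorescence detection.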
# [8] = p53 small molecule agonists, cell-based qHTS assay with human liver microsomes: qHTS cell viability counter screen (AID 1963579); also: nearly all actives have a fitted effect of over 45% in size
# Summary of the method: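 Viability of p53RE-bla cells is measured as CellTiter-Glo luminescence following a 16 h, 37 C incubation with compound, liver microsomes from human donors and NADPH.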
# [9] = p53 small molecule agonists, cell-based qHTS assay: qHTS cell viability counter screen (AID 1963581); also: nearly all actives have a fitted effect of over 45% in size
# Summary of the method: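 Counter screen read by CellTiter-Glo luminescence (ATP content, 30 min at room temperature), run in the same wells as the beta-lactamase reporter read. HCT-116 p53RE-bla cells saw compounds for 16 h at 37 C.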
# [10] = p53 small molecule agonists, cell-based qHTS assay (AID 1963582; active = well fitted activation curve with a large enough effect in the signal ratio in the repeat runs, not every such curve was filed as active; the % refers to the signal ratio)
# Summary of the method: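 Read-out is beta-lactamase FRET fluorescence after 2 h at room temperature with LiveBLAzer B/G substrate. p53 response element-bla cells were treated 16 h at 37 C with compounds in DMSO, added 5 h after seeding.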
# [11] = target: 5-hydroxytryptamine receptor 2A (Homo sapiens) (UniProt P28223); assay: 5-hydroxytryptamine receptor 2A (HTR2A) small molecule antagonists, cell-based qHTS assay (AID 1963586); also: nearly all actives have a fitted effect of over 45% in size
# Sequence of 5-hydroxytryptamine receptor 2A (Homo sapiens) (P28223 whole entry, looked up): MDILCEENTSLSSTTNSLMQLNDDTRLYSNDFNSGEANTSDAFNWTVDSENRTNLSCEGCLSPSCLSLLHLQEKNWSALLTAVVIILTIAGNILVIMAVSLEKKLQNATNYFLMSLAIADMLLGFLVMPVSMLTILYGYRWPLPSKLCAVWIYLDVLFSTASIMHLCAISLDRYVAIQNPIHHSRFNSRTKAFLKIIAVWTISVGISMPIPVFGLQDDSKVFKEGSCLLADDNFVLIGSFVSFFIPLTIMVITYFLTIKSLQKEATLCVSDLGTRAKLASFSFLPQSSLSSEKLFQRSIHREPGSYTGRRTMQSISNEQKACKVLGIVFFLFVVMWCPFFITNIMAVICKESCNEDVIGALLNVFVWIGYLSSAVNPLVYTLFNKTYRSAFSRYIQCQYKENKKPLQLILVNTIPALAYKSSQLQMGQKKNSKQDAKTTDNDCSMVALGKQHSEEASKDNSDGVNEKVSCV
# Summary of the method: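 CHO cells stably expressing human HTR2A were plated for 18 h at 37 C, then loaded with calcium dye for 1 h. Compounds were preincubated 5 min at room temperature before DOI (4 nM solution) was added. Kinetic fluorescence was read for 3 min.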
# [12] = target: 5-hydroxytryptamine receptor 2A (Homo sapiens) (UniProt P28223); assay: 5-hydroxytryptamine receptor 2A (HTR2A) small molecule agonists, cell-based qHTS assay (AID 1963587); also: nearly all actives have a fitted effect of over 30% in size
# Summary of the method: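 Kinetic calcium-flux fluorescence (2 min, 1 sec intervals) after compound addition in agonist mode. HTR2A-CHO cells were cultured 18 h, then dye-loaded 1 h at 37 C.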
# [13] = target: Muscarinic acetylcholine receptor M1 (Homo sapiens) (UniProt P11229); assay: Cholinergic receptor muscarinic 1 (CHRM1) small molecule antagonists, cell-based qHTS assay (AID 1963588); also: nearly all actives have a fitted effect of over 40% in size
# Sequence of Muscarinic acetylcholine receptor M1 (Homo sapiens) (P11229 whole entry, looked up): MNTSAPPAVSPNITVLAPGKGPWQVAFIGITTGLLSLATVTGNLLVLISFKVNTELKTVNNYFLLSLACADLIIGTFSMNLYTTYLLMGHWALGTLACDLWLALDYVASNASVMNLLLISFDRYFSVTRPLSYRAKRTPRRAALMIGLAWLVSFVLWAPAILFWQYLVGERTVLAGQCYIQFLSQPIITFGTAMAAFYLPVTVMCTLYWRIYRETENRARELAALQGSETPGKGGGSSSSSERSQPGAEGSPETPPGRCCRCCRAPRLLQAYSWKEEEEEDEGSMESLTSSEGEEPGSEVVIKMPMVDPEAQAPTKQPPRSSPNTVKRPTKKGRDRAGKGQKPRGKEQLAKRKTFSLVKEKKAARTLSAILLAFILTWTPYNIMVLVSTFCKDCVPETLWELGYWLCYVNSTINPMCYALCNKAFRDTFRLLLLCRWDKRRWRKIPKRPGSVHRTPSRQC
# Summary of the method: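 Compounds were tested at 15 concentrations in three independent runs. Dye-loaded CHRM1-CHO cells were exposed 5 min at room temperature before stimulation by acetylcholine added at 50nM. Intracellular calcium was read kinetically on FDSS for 3 min.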
# [14] = target: Muscarinic acetylcholine receptor M1 (Homo sapiens) (UniProt P11229); assay: Cholinergic receptor muscarinic 1 (CHRM1) small molecule agonists, cell-based qHTS assay (AID 1963589); also: nearly all actives have a fitted effect of over 35% in size
# Summary of the method: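 Agonist-mode calcium-flux screen: compounds at 15 concentrations, three independent runs, were pin-transferred onto dye-loaded human CHRM1-CHO cells. Fluorescence was then recorded kinetically every second over minutes.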
# [15] = cAMP Responsive Elements (CRE) small molecule agonists, cell-based qHTS assay (AID 1963590)
# Summary of the method: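 Agonist mode: compound added to CRE-bla HEK 293T cells (2,000/well, 18 h after plating) for 3 h at 37 C/5% CO2. Reporter activity detected via FRET beta-lactamase substrate, 2 h room-temperature loading.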
# [16] = cAMP Responsive Elements (CRE) small molecule antagonists, cell-based qHTS assay (AID 1963591; active = well fitted inhibition curve with a large enough effect in the signal ratio in the repeat runs, not every such curve was filed as active; the % refers to the signal ratio)
# Summary of the method: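 Antagonist mode: compounds are added alongside the adenylyl cyclase activator NKH477 (0.25 uM final) to CRE-bla HEK293T cells for 3 h. LiveBLAzer FRET substrate, 2 h at room temperature, reports bla expression.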
# [17] = target: Beta-2 adrenergic receptor (Homo sapiens) (UniProt P07550); assay: Adrenergic beta2 receptor (ADRB2) small molecule antagonists, cell-based qHTS assay (AID 1963592); also: series mostly up to about 92 µM; nearly all actives have a fitted effect of over 50% in size
# Sequence of Beta-2 adrenergic receptor (Homo sapiens) (P07550 whole entry, looked up): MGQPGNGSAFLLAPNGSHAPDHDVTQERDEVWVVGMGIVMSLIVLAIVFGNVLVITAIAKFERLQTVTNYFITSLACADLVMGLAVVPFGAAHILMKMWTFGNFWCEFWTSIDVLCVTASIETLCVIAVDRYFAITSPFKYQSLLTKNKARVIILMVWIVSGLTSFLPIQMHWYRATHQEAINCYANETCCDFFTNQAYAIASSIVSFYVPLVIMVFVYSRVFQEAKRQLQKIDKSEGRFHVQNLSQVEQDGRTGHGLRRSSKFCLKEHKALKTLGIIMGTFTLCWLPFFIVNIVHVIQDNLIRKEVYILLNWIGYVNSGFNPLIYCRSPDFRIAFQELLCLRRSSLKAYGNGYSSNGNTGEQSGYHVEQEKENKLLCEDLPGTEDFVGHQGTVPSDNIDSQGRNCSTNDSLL
# Summary of the method: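 Assay format: CHO-ADRB2 cells, 18-20hr seeding at 37C/5% CO2, then compound plus 1nM isoproterenol agonist mix for 0.5hr RT. Homogeneous time-resolved fluorescence cAMP detection after 1hr, expressed as 665/615 nm ratio.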
# [18] = target: D(2) dopamine receptor (Homo sapiens) (UniProt P14416); assay: Dopamine D2 receptor (DRD2) small molecule antagonists, cell-based qHTS assay (AID 1963595; active = well fitted inhibition curve with a large enough effect in the signal ratio in the repeat runs, with a control signal flat; the % refers to the signal ratio)
# Sequence of D(2) dopamine receptor (Homo sapiens) (P14416 whole entry, looked up): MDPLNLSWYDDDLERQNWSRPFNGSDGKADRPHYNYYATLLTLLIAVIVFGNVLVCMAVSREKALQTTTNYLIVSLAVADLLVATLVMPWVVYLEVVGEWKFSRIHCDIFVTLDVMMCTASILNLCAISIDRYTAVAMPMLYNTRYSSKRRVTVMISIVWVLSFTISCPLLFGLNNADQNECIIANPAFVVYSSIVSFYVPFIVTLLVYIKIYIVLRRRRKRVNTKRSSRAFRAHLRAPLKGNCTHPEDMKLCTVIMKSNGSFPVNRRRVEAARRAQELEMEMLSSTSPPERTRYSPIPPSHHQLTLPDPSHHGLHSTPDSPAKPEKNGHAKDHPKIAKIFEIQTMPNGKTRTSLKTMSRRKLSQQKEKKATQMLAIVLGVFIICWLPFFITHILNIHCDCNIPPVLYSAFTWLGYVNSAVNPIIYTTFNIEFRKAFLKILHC
# Summary of the method: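 HTRF cAMP read-out at 665 and 620 nm emission (340 nm excitation). Antagonist mode: compounds were tested against 12 nM quinpirole in DRD2-HEK293 cells, with 200 nM NKH477 raising cAMP and 0.1 mM Ro20-1724 blocking its breakdown.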
# [19] = target: D(2) dopamine receptor (Homo sapiens) (UniProt P14416); assay: Dopamine D2 receptor (DRD2) small molecule agonists, cell-based qHTS assay (AID 1963594); also: nearly all actives have a fitted effect of over 35% in size
# Summary of the method: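 cAMP accumulation in DRD2-HEK293 cells measured by HTRF after 1 h detection; compounds added 10 min before NKH477 (200nM […]) forskolin-analogue stimulation, 30 min at room temperature, with Ro20-1724 present at 0.1 mM final.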
Structure (SMILES),Potency [1],Potency [2],Potency [3],outcome [4],outcome [5],Potency [6],Potency [7],Potency [8],Potency [9],Potency [10],Potency [11],Potency [12],Potency [13],Potency [14],Potency [15],Potency [16],Potency [17],Potency [18],Potency [19]
Cc1cccc(C)c1NC(=O)c1ccccc1C(=O)O,inactive,inactive,inactive,inactive,inactive,inactive,inactive,inactive,inactive,inactive,inactive,inactive,inactive,inactive,inactive,inactive,inactive,inactive,–
CN1C(=O)N(C)C(O)C1O (stereo not drawn),inactive,inactive,inactive,inactive,inactive,inactive,inactive,inactive,inactive,inactive,inactive,inactive,inactive,inactive,inactive,inactive,inactive,inactive,inactive
COc1cc(OC)cc(OC)c1,inactive,inactive,inactive,inactive,inactive,inactive,inactive,inactive,inactive,inactive,inactive,inactive,inactive,inactive,inactive,–,inactive,inactive,inactive
Nc1ccc(C(=O)OCCCOC(=O)c2ccc(N)cc2)cc1,inactive,inactive,inactive,inactive,inactive,inactive,inactive,inactive,inactive,inactive,inactive,inactive,inactive,inactive,–,–,inactive,inactive,inactive
CC(C)=NNC(N)=S,30.6 µM (active),15.4 µM (active),inactive,inactive,inactive,inactive,inactive,inactive,inactive,inactive,inactive,inactive,inactive,inactive,–,inactive,–,inactive,inactive
CCC(CC)C(=O)O,inactive,inactive,inactive,inactive,inactive,inactive,inactive,inactive,inactive,inactive,inactive,inactive,inactive,inactive,inactive,–,inactive,inactive,–
CC(=O)OCC(=O)[C@@]1(O)CCC2C3CCC4=CC(=O)CC[C@]4(C)C3[C@@H](O)C[C@@]21C (stereo partly drawn),inactive,inactive,inactive,inactive,inactive,inactive,inactive,inactive,inactive,inactive,inactive,–,inactive,–,inactive,inactive,inactive,inactive,inactive
CC(=O)Oc1cc2c(s1)CCN(C(C(=O)C1CC1)c1ccccc1F)C2 (stereo not drawn),inactive,inactive,inactive,inactive,inactive,inactive,inactive,inactive,inactive,inactive,inactive,inactive,inactive,inactive,–,–,inactive,inactive,inactive
Clc1cccnc1,inactive,inactive,inactive,inactive,inactive,inactive,inactive,inactive,inactive,inactive,inactive,inactive,inactive,–,inactive,inactive,inactive,inactive,inactive
c1cnc2c(n1)CCCC2,inactive,inactive,inactive,inactive,inactive,inactive,inactive,inactive,inactive,inactive,inactive,inactive,–,inactive,inactive,inactive,inactive,inactive,inactive
CCCc1ccc(O)c(OC)c1,inactive,inactive,inactive,inactive,inactive,inactive,inactive,inactive,inactive,inactive,inactive,inactive,inactive,inactive,inactive,inactive,inactive,inactive,inactive
CC(=O)OCC(=O)[C@@]1(O)CC[C@H]2[C@@H]3CCC4=CC(=O)C=C[C@]4(C)[C@@]3(F)[C@@H](O)C[C@@]21C,inactive,inactive,inactive,inactive,inactive,inactive,inactive,inactive,inactive,inactive,inactive,–,inactive,inactive,inactive,inactive,inactive,inactive,inactive

# Reference: PubChem BioAssay (Tox21)
